Several values for one entry are separate records, joined by “and”; a condition that tells them apart may be missing. Equal values may be shown once. A number with no mark means an inactive call. Inconclusive results are not listed. Entries that show only a call come without a potency. Activity calls are given as the source filed them. The call rests on the fitted dose curve.
Experiments:
[1] = biological target: Acetylcholinesterase (Homo sapiens) (UniProt P22303); assay: Acetylcholinesterase (AChE) small molecule antagonists: colormetric cell-based qHTS assay (AID 1347395); details: SH-SY5Y cells AChE activity, colorimetric (Ellman); series mostly up to 115 µM; further: nearly all actives have a fitted effect of over 30% in size; further: potency means the concentration at half of the fitted maximal effect
How it was run: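 After overnight attachment at 37 C, SH-SY5Y cells get 30 min compound exposure; detection cocktail (acetylthiocholine, DTNB) then incubates 90 min at 37 C, and absorbance reflects AChE-generated thiocholine.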

[2] = biological target: Acetylcholinesterase (Homo sapiens) (UniProt P22303); assay: Acetylcholinesterase (AChE) small molecule antagonists: enzyme-based qHTS assay (AID 1347397); details: Potency: AChE enzyme activity inhibition; outcome: AChE enzyme activity inhibition; series mostly up to 115 µM; further: nearly all actives have a fitted effect of over 55% in size; further: potency means the concentration at half of the fitted maximal effect
How it was run: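 Colorimetric DTNB read-out of thiocholine released from acetylthiocholine by recombinant human AChE (50 mU/mL as dispensed). Compounds were preincubated 30 min at RT before substrate/DTNB addition, with a 10 min RT reaction.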

[3] = biological target: Acetylcholinesterase (Homo sapiens) (UniProt P22303); assay: Acetylcholinesterase (AChE) small molecule antagonists: fluorescence cell-based qHTS assay (AID 1347398); details: SH-SY5Y cells; Potency: AChE activity; outcome: AChE activity; series mostly up to 115 µM; further: nearly all actives have a fitted effect of over 50% in size; further: potency means the concentration at half of the fitted maximal effect
How it was run: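 SH-SY5Y, 2,000 cells/well, attached overnight; cmpd 30 min 37 C; acetylthiocholine/Thiolite Green cocktail 40 min RT; fluorescence Ex/Em 490/520 nm.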

[4] = biological target: Acetylcholinesterase (Homo sapiens) (UniProt P22303); assay: Acetylcholinesterase (AChE) small molecule antagonists: enzyme-based qHTS assay with human liver microsomes (AID 1347399); details: Potency: qHTS inhibition; outcome: qHTS inhibition; series mostly up to 115 µM; further: nearly all actives have a fitted effect of over 60% in size
How it was run: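 Recombinant human AChE (50 mU/mL in the enzyme mix) and human liver microsomes (0.25 mg/mL final) were preincubated with compound and NADPH (0.25 mg/mL final) for 30 min at 37 C. Acetylthiocholine/DTNB was then added; thiocholine was read colorimetrically after 10 min at room temperature.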

Chain of Acetylcholinesterase (Homo sapiens) (P22303 whole entry, looked up): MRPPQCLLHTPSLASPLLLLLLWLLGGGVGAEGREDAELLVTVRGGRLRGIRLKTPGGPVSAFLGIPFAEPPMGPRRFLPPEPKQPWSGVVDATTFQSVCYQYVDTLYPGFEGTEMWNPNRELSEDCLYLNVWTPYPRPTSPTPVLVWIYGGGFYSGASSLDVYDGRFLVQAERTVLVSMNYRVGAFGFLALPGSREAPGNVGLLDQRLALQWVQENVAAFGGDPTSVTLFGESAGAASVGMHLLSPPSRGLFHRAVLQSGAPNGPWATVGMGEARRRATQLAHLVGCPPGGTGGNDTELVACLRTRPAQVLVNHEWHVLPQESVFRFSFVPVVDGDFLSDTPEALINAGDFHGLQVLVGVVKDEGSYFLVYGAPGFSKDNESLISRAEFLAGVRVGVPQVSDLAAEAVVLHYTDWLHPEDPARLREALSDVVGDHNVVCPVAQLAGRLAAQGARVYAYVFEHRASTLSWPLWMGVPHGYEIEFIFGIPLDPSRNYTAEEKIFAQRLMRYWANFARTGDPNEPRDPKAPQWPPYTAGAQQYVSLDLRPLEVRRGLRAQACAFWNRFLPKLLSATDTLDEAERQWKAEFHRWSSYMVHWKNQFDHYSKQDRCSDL

## CCC(Cl)CC(Cl)C(Cl)C(Cl)C(Cl)C(C)Cl (stereo not given)
[1]
  activity, negative = inhibition: -0.388% [at 23.6 µM]
[2]
  activity change, negative = inhibition: -3.68% [at 23.6 µM]
[3]
  activity change, negative = inhibition: 0.856% [at 23.8 µM]
[4]
  activity change, negative = inhibition: 0.639% [at 23.6 µM]

## CCCCCCCC(OC)OC
[1]
  Potency: inactive
[2]
  Potency: inactive
[3]
  Potency: inactive
[4]
  Potency: inactive

## CC(=O)Oc1c(C)c(C)c2c(c1C)CC[C@@](C)(CCC[C@H](C)CCC[C@H](C)CCCC(C)C)O2
[1]
  Potency: inactive
[2]
  Potency: inactive
[3]
  Potency: inactive
[4]
  Potency: inactive

## C=CCCC(=O)/C=C/C1C(C)=CCCC1(C)C (stereo not given)
[1]
  Potency: inactive
[2]
  Potency: inactive
[3]
  Potency: inactive
[4]
  Potency: inactive

## CC(C)(C)c1n[nH]c(=S)n(N)c1=O
[1]
  Potency: inactive
[2]
  Potency: inactive
[3]
  Potency: inactive
[4]
  Potency: inactive

## Nc1nc2ccc(OC(F)(F)F)cc2s1
[1]
  Potency: inactive
[2]
  Potency: inactive
[3]
  Potency: inactive
[4]
  Potency: inactive

## CC(=O)c1ccc2ccc3ccccc3c2c1
[1]
  Potency: inactive
[2]
  Potency: inactive
[3]
  Potency: inactive
[4]
  Potency: inactive

## O=C(O)c1ccc([N+](=O)[O-])cc1
[1]
  Potency: inactive
[2]
  Potency: inactive
[3]
  Potency: inactive
[4]
  Potency: inactive

## C=CC(=O)OCC(Br)CBr (stereo not given)
[1]
  Potency: inactive
[2]
  Potency: inactive
[3]
  Potency: inactive
[4]
  Potency: inactive

## NCCNC(=O)c1ccc(Cl)cn1
[1]
  Potency: inactive
[2]
  Potency: inactive
[3]
  Potency: inactive
[4]
  Potency: inactive

## CCOC(=O)OCC
[1]
  Potency: inactive
[2]
  Potency: inactive
[3]
  Potency: inactive
[4]
  Potency: inactive

## C[C@]12C[C@H](O)[C@H]3[C@@H](CCC4=CC(=O)CC[C@@]43C)[C@@H]1CC[C@@H]2C(=O)CO
[1]
  Potency: inactive
[2]
  Potency: inactive
[3]
  Potency: inactive
[4]
  Potency: inactive

## O=C(O)[C@H](O)[C@@H](O)[C@H](O)[C@H](O)CO
[1]
  Potency: inactive
[2]
  Potency: inactive
[3]
  Potency: inactive
[4]
  Potency: inactive

## CCCCCCCCCCCC[N+](C)(C)CC(=O)[O-]
[1]
  Potency: inactive
[2]
  Potency: inactive
[3]
  Potency: inactive
[4]
  Potency: inactive

## CCOCCO
[1]
  Potency: inactive
[2]
  Potency: inactive
[3]
  Potency: inactive
[4]
  Potency: inactive

## COC(=O)CCCCC(CCSS/C(CCO)=C(\C)N(C=O)Cc1cnc(C)nc1N)SC(C)=O (stereo not given)
[1]
  Potency: inactive
[2]
  Potency: inactive
[3]
  Potency: inactive
[4]
  Potency: inactive

## CN1C(=O)CC(c2ccccc2)C1=O (stereo not given)
[1]
  Potency: inactive
[2]
  Potency: inactive
[3]
  Potency: inactive
[4]
  Potency: inactive

## CCCC(C)C
[1]
  Potency: inactive
[2]
  Potency: inactive
[3]
  Potency: inactive
[4]
  Potency: inactive

## CCOc1nc2cccc(C(=O)O)c2n1Cc1ccc(-c2ccccc2-c2nn[nH]n2)cc1
[1]
  Potency: inactive
[2]
  Potency: inactive
[3]
  Potency: inactive
[4]
  Potency: inactive

## Cc1cc(NS(=O)(=O)c2ccc(N)cc2)nc(C)n1
[1]
  Potency: inactive
[2]
  Potency: inactive
[3]
  Potency: inactive
[4]
  Potency: inactive

## OCCCCCO
[1]
  Potency: inactive
[2]
  Potency: inactive
[3]
  Potency: inactive
[4]
  Potency: inactive

## COc1cc(CNC(=O)CCCC/C=C/C(C)C)ccc1O
[1]
  Potency: inactive
[2]
  Potency: inactive
[3]
  Potency: inactive
[4]
  Potency: inactive

## C1=CCCC1
[1]
  Potency: inactive
[2]
  Potency: inactive
[3]
  Potency: inactive
[4]
  Potency: inactive

## Cc1cccc(C)c1O
[1]
  Potency: inactive
[2]
  Potency: inactive
[3]
  Potency: inactive
[4]
  Potency: inactive

## CCCCCCCCCCCCc1ccc(O)cc1
[1]
  Potency: inactive
[2]
  Potency: 63.3 µM (active)
[3]
  Potency: inactive
[4]
  Potency: inactive

## CC1=C(C=O)C(C)(C)CC=C1
[1]
  Potency: inactive
[2]
  Potency: inactive
[3]
  Potency: inactive
[4]
  Potency: inactive

## C=C(C)CC(C)(C)C
[1]
  Potency: inactive
[2]
  Potency: inactive
[3]
  Potency: inactive
[4]
  Potency: inactive

## F[Si-2](F)(F)(F)(F)F
[1]
  Potency: inactive
[2]
  Potency: inactive
[3]
  Potency: inactive
[4]
  Potency: inactive

## Cc1cc(=O)n(-c2ccccc2)n1C
[1]
  Potency: inactive
[2]
  Potency: inactive
[3]
  Potency: inactive
[4]
  Potency: inactive

## CC1CCc2cc(F)cc3c(=O)c(C(=O)O)cn1c23 (stereo not given)
[1]
  Potency: inactive
[2]
  Potency: inactive
[3]
  Potency: inactive
[4]
  Potency: inactive

## CCN(CC)CCSC(=O)C(c1ccccc1)c1ccccc1
[1]
  Potency: inactive
[2]
  Potency: inactive
[3]
  Potency: inactive
[4]
  Potency: inactive

## CC(=O)[C@H]1CC[C@H]2[C@@H]3CC=C4C[C@@H](O)CC[C@]4(C)[C@H]3CC[C@]12C
[1]
  Potency: inactive
[2]
  Potency: inactive
[3]
  Potency: inactive
[4]
  Potency: inactive

## CC(C)CC(C)CC(O)CC(C)C (stereo not given)
[1]
  Potency: inactive
[2]
  Potency: inactive
[3]
  Potency: inactive
[4]
  Potency: inactive

## CC1=CC[C@H](CC=O)C1(C)C
[1]
  Potency: inactive
[2]
  Potency: inactive
[3]
  Potency: inactive
[4]
  Potency: inactive

## O=C(/C=C/C=C/c1ccc2c(c1)OCO2)N1CCCCC1
[1]
  Potency: inactive
[2]
  Potency: inactive
[3]
  Potency: inactive
[4]
  Potency: inactive

## Cc1ccc(O)c(C(=O)c2ccccc2)c1
[1]
  Potency: inactive
[2]
  Potency: inactive
[3]
  Potency: inactive
[4]
  Potency: inactive

## CCCCCCCCCCCC(=O)OCC(O)CO (stereo not given)
[1]
  Potency: inactive
[2]
  Potency: inactive
[3]
  Potency: inactive
[4]
  Potency: inactive

## CCCCC/C=C/C=C/C=O
[1]
  Potency: inactive
[2]
  Potency: inactive
[3]
  Potency: inactive
[4]
  Potency: inactive

## CC(O)(c1ccc(Cl)cc1)c1ccc(Cl)cc1
[1]
  Potency: inactive
[2]
  Potency: inactive
[3]
  Potency: inactive
[4]
  Potency: inactive

## Cc1c(Cl)cccc1[N+](=O)[O-]
[1]
  Potency: inactive
[2]
  Potency: inactive
[3]
  Potency: inactive
[4]
  Potency: inactive

## CCCCCCCCCCCCCCCC[N+](C)(C)Cc1ccccc1
[1]
  Potency: inactive
[2]
  Potency: 82.2 µM (active) and 32.3 µM (active) and 38.9 µM (active)
[3]
  Potency: 46.2 µM (active) and 57.4 µM (active)
[4]
  Potency: inactive

## CCCC(C)CO (stereo not given)
[1]
  Potency: inactive
[2]
  Potency: inactive
[3]
  Potency: inactive
[4]
  Potency: inactive

## Cc1cc(O)c2c(c1)C(=O)c1cccc(O)c1C2=O
[1]
  Potency: inactive
[2]
  Potency: inactive
[3]
  Potency: inactive
[4]
  Potency: inactive

## OC[C@@H](O)C(O)[C@@H](O)CO (stereo not given in full)
[1]
  Potency: inactive
[2]
  Potency: inactive
[3]
  Potency: inactive
[4]
  Potency: inactive

## O=C(OCC1(COC(=O)c2cccnc2)CCCC(COC(=O)c2cccnc2)(COC(=O)c2cccnc2)C1O)c1cccnc1
[1]
  Potency: inactive
[2]
  Potency: inactive
[3]
  Potency: inactive
[4]
  Potency: inactive

## Nc1ccc(-c2ccc(F)cc2)cc1
[1]
  Potency: inactive
[2]
  Potency: inactive
[3]
  Potency: inactive
[4]
  Potency: inactive

## CC(C)N=C=NC(C)C
[1]
  Potency: inactive
[2]
  Potency: inactive
[3]
  Potency: inactive
[4]
  Potency: inactive

## C1CCC(SSC2CCCCC2)CC1
[1]
  Potency: inactive
[2]
  Potency: inactive
[3]
  Potency: inactive
[4]
  Potency: inactive

## COc1ccc(N)c(C)c1
[1]
  Potency: inactive
[2]
  Potency: inactive
[3]
  Potency: inactive
[4]
  Potency: inactive

## CC(=O)OCc1ccccc1
[1]
  Potency: inactive
[2]
  Potency: inactive
[3]
  Potency: inactive
[4]
  Potency: inactive

## O=S(=O)(O)CCS
[1]
  Potency: inactive
[2]
  Potency: inactive
[3]
  Potency: inactive
[4]
  Potency: inactive

## CCOC=C(C(=O)OCC)C(=O)OCC
[1]
  Potency: inactive
[2]
  Potency: inactive
[3]
  Potency: inactive
[4]
  Potency: inactive

## COC(=O)C1CCC(C(=O)OC)CC1 (stereo not given)
[1]
  Potency: inactive
[2]
  Potency: inactive
[3]
  Potency: inactive
[4]
  Potency: inactive

## CC(=O)OCC=C(C)C
[1]
  Potency: inactive
[2]
  Potency: inactive
[3]
  Potency: inactive
[4]
  Potency: inactive

## N#Cc1nc(Cl)c(Cl)c(Cl)c1Cl
[1]
  Potency: inactive
[2]
  Potency: inactive
[3]
  Potency: inactive
[4]
  Potency: inactive

## c1ccc2c(c1)ccc1ccccc12
[1]
  Potency: inactive
[2]
  Potency: inactive
[3]
  Potency: inactive
[4]
  Potency: inactive

## Cc1ccc(C)o1
[1]
  Potency: inactive
[2]
  Potency: inactive
[3]
  Potency: inactive
[4]
  Potency: inactive

## CCC(C)(CCC(C)C)C(=O)[O-].CCC(C)(CCC(C)C)C(=O)[O-].[Zn+2] (stereo not given)
[1]
  Potency: inactive
[2]
  Potency: inactive
[3]
  Potency: inactive
[4]
  Potency: inactive

## C=C[Si](OC)(OC)OC
[1]
  Potency: inactive
[2]
  Potency: inactive
[3]
  Potency: inactive
[4]
  Potency: inactive

## CCCCCC1Nc2cc(C(F)(F)F)c(S(N)(=O)=O)cc2S(=O)(=O)N1 (stereo not given)
[1]
  Potency: 15.5 µM (active)
[2]
  Potency: 21.9 µM (active)
[3]
  Potency: 9.77 µM (active)
[4]
  Potency: inactive
